This is a sample that favours compounds with a hit; in the whole collection about 8.1% have one here.
SW480 rerep – A quantitative high throughput screen for small molecules that induce DNA re-replication in SW480 colon adenocarcinoma cells; SW480 DNA re-replication, Hoechst DNA content imaging, 48 h; Potency, µM (doses to about 46.1 µM), without a hit: at the highest dose re-replication activation, usual class: activators; actives 1.8% (n = 340,000); AID 624297, 2012; further: % of control where 0% means no effect; nearly all actives have a fitted effect of over 55% in size
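Image-based DNA-content assay: after two days of treatment, nuclei were labelled with the DNA dye Hoechst and imaged, and hits were compounds raising the count of nuclei showing high fluorescence intensity.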
MCF10A rerep – A quantitative high throughput screen for small molecules that induce DNA re-replication in MCF 10a normal breast cells. actives 2.9% (n = 350,000). AID 624296, 2012. MCF 10A DNA re-replication, Hoechst nuclear intensity, 48 h. Potency, µM (doses to about 46.1 µM), without a hit: top-dose activity, positive = re-replication, hits mostly activators; further: % of control where 0% means no effect; nearly all actives have a fitted effect of over 50% in size
ELG1 DNA repair – qHTS screen for small molecules that inhibit ELG1-dependent DNA repair in human embryonic kidney (HEK293T) cells expressing luciferase-tagged ELG1 | HEK293T ELG1-luciferase reporter, luminescence, 16 h; DNA damage induced by 5-fluorouridine | Potency, µM (titrated, usually from 46.1 µM), for the others: top-dose activity change, negative = inhibition, hits mostly inhibitors | actives 2.3% (n = 330,000) | AID 504467, 2011; further: on the % scale 0 is the no-effect control and ±100 the full control effect; nearly all actives have a fitted effect of over 55% in size
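HEK293T cells expressing luciferase-tagged ELG1 (2,000/well) received 5-Fluorouridine plus compound or DMSO for 16 hr at 37 °C. Luciferase was read by ONE-Glo luminescence after 30 min at room temperature.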
KB-3-1 cytotox – qHTS assay for MDR1-selective chemotherapeutics: Primary screen using the parental adenocarcinoma cell KB-3-1. KB-3-1 viability, CellTiter-Glo ATP luminescence, 72 h. Potency, µM (highest dose often 46.1 µM), most hits filed as cytotoxic. actives 1.4% (n = 400,000); further: on the % scale 0 is the no-effect control and ±100 the full control effect; nearly all actives have a fitted effect of over 60% in size
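Screening of KB-3-1 cells (DMEM, 10% FBS, phenol-red free) ran from lowest to highest compound concentration; after 72 h at 37 °C viability was read luminescently and curves fitted.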
KB-V1 MDR tox – qHTS assay for MDR1-selective chemotherapeutics: Primary screen using the drug-selected MDR subline cells KB-V1; KB-V1 MDR cells viability, CellTiter-Glo, 72 h; Potency, µM (doses to about 46.1 µM), usual class: cytotoxic; actives 3.4% (n = 400,000); AID 1347076, 2019; further: on the % scale 0 is the no-effect control and ±100 the full control effect; nearly all actives have a fitted effect of over 60% in size
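In this primary screen, KB-V1 cells overexpressing P-gp are incubated with library compounds (lowest to highest concentration) for 72 h at 37 degrees C before a luminescent ATP viability read.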
The depositor's hits bear a star; i = inactive; ? = inconclusive; / = no result shown; [ ] = remark or other dose. The call rests on the fitted dose curve; in most records, active means well fitted curve in the direction sought with a large enough effect; inconclusive means small, poorly fitted or top-dose-only effect, or another doubt; inactive means no such curve, though single readings can be large; an effect the other way counts as inactive or inconclusive. Potency means the concentration at half of the fitted maximal effect.

SMILES	SW480 rerep	MCF10A rerep	ELG1 DNA repair	KB-3-1 cytotox	KB-V1 MDR tox
O=C1NC(c2ccccn2)Nc2sc3c(c21)CCC3 (stereo not given)	0%	16µM*	?	i	i
CCc1ccc(OCC(=O)NC(NC(=S)Nc2ccccc2C)C(Cl)(Cl)Cl)cc1 (stereo not given)	8%	18µM*	-16%	?	?
CCCCC12CN3CC(C)(CN(C1)C31C(=O)N(C)c3ccc(C)cc31)C2=O (stereo not given)	15%	21%	-31%	i	9.2µM*
COc1cc(/C=C2\C=Cc3ccccc32)cc(OC)c1OC	/	/	/	i	i
Cc1ccccc1OCC(=O)Nc1sc2c(c1C(=O)OC(C)C)CCCC2	/	/	/	i	i
N#CC(C#N)=c1ccc2c(c1)NC1(CCCCC1)N=2	13µM*	?	?	?	?
COc1ccc(CCNc2ncnc3c2[nH]c2cc(OC)c(OC)cc23)cc1OC	18µM*	18µM*	?	i	i
Cc1oc2ccc(NS(=O)(=O)c3ccc(F)cc3)cc2c1C(=O)O	-13%	-8%	-2%	i	i
COc1cc(C2Nc3ccc4ncccc4c3C3=C2C(=O)CCC3)ccc1O (stereo not given)	21µM*	16µM*	?	3.3µM*	i
CCOC(=O)c1[nH]c(C)c(C(=O)OC(C)C(=O)Nc2ncc(Cl)cc2Cl)c1C (stereo not given)	-1%[9.22 µM]	?	-18%	?	13µM*
COC(=O)C1=C(N)Oc2cc(C)n(Cc3ccncc3)c(=O)c2C1c1cccnc1 (stereo not given)	-8%	4%	/	i	?
N#Cc1ncc(-c2ccc3c(c2)OCCOCCOCCOCCOCCO3)nc1C#N	-3%	4%	?	i	i
O=C(Nc1ccccc1C(F)(F)F)N1CCN(c2ccc3nnc(-c4ccc(F)cc4)n3n2)CC1	-5%	-8%	12µM*	i	i
O=C(c1ccncc1)N1CCN(CCc2ccccc2)CC1	?	18µM*	-3%	i	i
COCCCN1C(=O)C(CC(=O)NCCCN(C)C)CC(C(=O)N(C(C)C)C(C)C)=C1C (stereo not given)	/	/	/	i	i
CCCCOc1cccc(C(=O)N(Cc2ccc(N(C)C)cc2)C2CCS(=O)(=O)C2)c1 (stereo not given)	/	/	/	i	i
O=C(NNC(=O)C1CCC1)c1ccc(F)cc1	/	/	/	i	i
Cc1ccc(-c2cc(C(=O)N3CCOCC3)c3ccccc3n2)cc1	-1%	9%	12%	i	i
CCCCc1c(-c2ccccc2OC)ncn1CCc1cccc(Cl)c1	/	/	/	?	15µM*
CC(=O)Nc1ccc(OCC(O)Cn2c3ccccc3c3ccccc32)cc1 (stereo not given)	10%	18%	18µM*	i	i
CC1(C)CC(=O)C=C(c2n[nH]nc2-c2ccc(F)c(F)c2)C1	/	/	/	i	i
COc1ccc2c(c1)[C@H]1[C@H](CO2)[C@H](c2ccccc2)[C@]2(C)C(=O)Nc3ccc(Cl)cc3C(=O)N12	?	7%	/	i	i
Cc1ccc(C)c(N2CCN(C(=O)CCCOc3cc(=O)n(C)c4ccccc34)CC2)c1	?	?	?	?	8.2µM*
CC(=O)NC(C)c1cc(Cl)c2cccnc2c1O (stereo not given)	?	3.3µM*	?	i	i
Cc1cc2c(cc1C)C(=O)CCC2	/	/	/	i	i
SMILES	SW480 rerep	MCF10A rerep	ELG1 DNA repair	KB-3-1 cytotox	KB-V1 MDR tox
CCc1ccc(/C(C)=N/Nc2cc(Cl)nc(C)n2)cc1	0%	1%	-15%	i	i
O=C(c1ccc(F)cc1)N1CCN=C1c1ccccc1	13µM*	?	-21%	i	i
Cc1cccc(/C=N/NC(=O)c2cc(-c3cccnc3)nc3c2c(C)nn3-c2ccccc2)c1	-2%	?	?	i	15µM*
CC[n+]1ccccc1/C=C/c1ccc(N(C)C)cc1	-4%	?	?	1.3µM*	i
CCn1c(=O)c([N+](=O)[O-])c(NCCN(C)C)c2ccccc21	-42%	-3%	?	i	i
CCCCn1nc(NC(=O)c2cccs2)c2cc3cc(OC)ccc3nc21	12µM*	?	?	i	?
Cc1cc(Nc2ccc(C(C)C)cc2)n2ncnc2n1	-5%	3%	?	15µM*	7.3µM*
COc1ccccc1N1CCN(C(=O)c2c(C)oc3ncn(C)c(=O)c23)CC1	/	/	/	i	i
CC(=O)Oc1c(Br)cc(N(C(C)=O)S(=O)(=O)c2ccccc2)c2ccccc12	?	16µM*	23µM*	?	?
COC(=O)c1ccc(C2C(C(=O)c3cc4ccccc4o3)=C(O)C(=O)N2c2cc(C)on2)cc1 (stereo not given)	?	23µM*	13%	i	i
CCOC(=O)Cn1c(S(=O)(=O)Cc2cccc(F)c2)nc(-c2ccccc2)c1-c1ccccc1	?	?	3%	i	21µM*
O=C(OCCc1cc2ccccc2c(=O)o1)c1cccc(Br)c1	-8%	19%	11%	i	?
Cc1ccc(C(=O)N[C@H](C(=O)Nc2cccc(S(=O)(=O)N3CCOCC3)c2)C(C)C)cc1	/	/	/	i	i
Cc1ccc(S(=O)(=O)N(CCc2ccccc2)CC(=O)Nc2cc(C)ccc2C)cc1	/	/	/	i	i
COc1ccc2cc(CNCCOCCOCCNCc3ccc4cc(OC)ccc4c3)ccc2c1	23%	7.3µM*	/	7.3µM*	9.2µM*
O=C1N=C(N2CCN(c3ccccc3)CC2)S/C1=C\c1cn[nH]c1-c1ccccc1	-6%	-85%	4.6µM*	?	?
O=S(=O)(Nc1ccc2c(c1)oc1ccccc12)N1CCCC1	-2%	-16%	2%	i	i
CCOCCCNc1nc2nc3ccc(C)cn3c(=O)c2cc1C(=O)NCC1CCCO1 (stereo not given)	9.2µM*	10µM*	-8%	i	i
CN1CCN(C(=O)c2cc(COc3ccc(F)cc3Cl)on2)CC1c1ccccc1 (stereo not given)	?	21µM*	-4%	16µM*	i
